Test [1] is described as follows: NCI Yeast Anticancer Drug Screen. Data for the rad50 strain (AID 155).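 Also: 0% = growth of vehicle-only cultures of the same strain.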 The note with it: S. cerevisiae rad50 strain growth inhibition; at 50.0 µM; stronger effect = higher value. In a few lines: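 DNA repair mutant yeast, compound exposure, growth read-out; inhibition is taken relative to vehicle.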
A short description of test [2]: NCI Yeast Anticancer Drug Screen. Data for the mec2-1 strain (AID 157). The note with it: S. cerevisiae mec2-1 strain, at 50.0 µM, stronger effect = higher value. In a few lines:
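mec2-1 yeast strain, carrying an alteration in DNA damage repair or cell cycle control, was exposed to compounds; growth inhibition was measured relative to vehicle-treated controls.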

The nature of test [3]: NCI Yeast Anticancer Drug Screen. Data for the sgs1 mgt1 strain (AID 161).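 Also: 0% = growth of cultures given vehicle only.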 To be noted: S. cerevisiae sgs1 mgt1 strain, at 50.0 µM, stronger effect = higher value. In a few lines: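 Growth of a repair-deficient yeast mutant was monitored after compound treatment and expressed as inhibition relative to vehicle-treated cultures.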
Test [4] is described as follows: NCI Yeast Anticancer Drug Screen. Data for the cln2 rad14 strain (AID 165).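 Also: 0% = growth equal to vehicle treated cultures.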 To be noted: S. cerevisiae cln2 rad14 strain, at 50.0 µM, stronger effect = higher value. In a few lines:
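Yeast carrying cln2 and rad14 alterations (cell cycle control and DNA damage repair) were exposed to compounds. Growth inhibition was measured against vehicle-treated controls.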

Test [5] can be described thus: NCI Yeast Anticancer Drug Screen. Data for the bub3 strain (AID 167). The note with it: S. cerevisiae bub3 mutant strain, at 50.0 µM, stronger effect = higher value. In a few lines: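 In this screen, a yeast mutant lacking normal mitotic checkpoint function is challenged with compound. Relative growth versus vehicle gives the inhibition value.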
Test [6] can be described thus: NCI Yeast Anticancer Drug Screen. Data for the mlh1 rad18 strain (AID 175). To be noted: S. cerevisiae mlh1 rad18 strain growth inhibition; at 50.0 µM; stronger effect = higher value. In a few lines: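 Growth inhibition of the yeast strain was measured after compound exposure and expressed relative to vehicle-treated controls. The strain carries defined defects in DNA damage repair.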

The panel holds about 79,000 compounds, 15% with a hit somewhere; the sample as a whole holds those more often. Values without a mark were called inactive. Active and inactive are the calls of the source. Rule as the data show it: active = growth inhibition above about 70%; inactive = the rest.

The record followed here is PubChem BioAssay (NCI).

With `CCc1ccccc1Cc1ccccc1`, the growth inhibition was 1.8% in test [1]; -4.75% in test [2]; -0.2% in test [3]; 4.65% in test [4]; -1.55% in test [5]; 10.7% in test [6].
For the compound `CC(CO)(CO)N1C(=O)C2C3c4ccccc4C(c4ccccc43)C2C1=O` (stereo not given), the growth inhibition in test [1] was -2%; in test [2] it was 1.05%; in test [3] it was 1.65%; in test [4], -3.15%; in test [5], -3.95%; in test [6], -28.7%.
For the compound `CC1CSC(=S)N1C(=O)N1C(=S)SCC1C` (stereo not given), the growth inhibition in test [1] was -42.4%; in test [2], -56.8%; in test [3], -52.9%; in test [4], -10.8%; in test [5] it was -43.9%; in test [6] it was -35.5%.
Take `N#C/C(C(=O)Nc1ccccc1)=C(/N)N1CCCC1`: the growth inhibition in test [1] was 18.4%; in test [2], -15.7%; in test [3] it was 1.85%; in test [4] it was -5.65%; in test [5], -14.3%; in test [6], 25.6%.
For the compound `C=Cc1c(Cl)cccc1Cl`, the growth inhibition in test [1] is 0.25%; in test [2], -8.85%; in test [3], -5.55%; in test [4] it was 3.5%; in test [5] it was -18.6%; in test [6], -11.3%.
Turning to `C[N+](C)(C)CC(=O)N/N=C(\C(=O)Nc1ccc(Cl)cc1)C1C(=O)N(c2ccccc2)N=C1N` (stereo not given), the growth inhibition is -15.4% in test [1]; 1.25% in test [2]; -14.8% in test [3]; -13.8% in test [4]; -6.95% in test [5]; 17.6% in test [6].
As to `CCOC(=O)c1ccccc1O`, the growth inhibition is -17.8% in test [1]; -5.8% in test [2]; -8.6% in test [3]; -38.4% in test [4]; -12.4% in test [5]; 9.5% in test [6].
With `O=c1c2ccccc2c(Cc2ccccc2)nn1C1CCCCCC1`, the growth inhibition in test [1] was -14.2%; in test [2], 2%; in test [3], 30.9%; in test [4] it was -29.5%; in test [5], 27.1%; in test [6] it was 16.1%.
For `C[N+](C)(CCOc1ccccc1)Cc1ccccc1`, the growth inhibition is 55% in test [1]; 25.8% in test [2]; 39.3% in test [3]; 26.8% in test [4]; 48% in test [5]; 31.5% in test [6].
Take `COC(=O)C(=C(C)C)S(=O)c1ccccc1` (stereo not given): the growth inhibition in test [1] is -9.85%; in test [2], 1.4%; in test [3] it was -3.55%; in test [4], -16%; in test [5] it was -13.6%; in test [6], 3.45%.
Turning to `NC(=O)c1ccc[n+](-c2ccc([N+](=O)[O-])cc2[N+](=O)[O-])c1`, the growth inhibition is 79.3% (active) in test [1]; 54.6% in test [2]; 80.2% (active) in test [3]; 39.8% in test [4]; 17.3% in test [5]; 63.4% in test [6].
Turning to `O=c1ccc2cc3c(cc2[nH]1)OCO3`, the growth inhibition was 2.5% in test [1]; -1.25% in test [2]; -4.2% in test [3]; -39.5% in test [4]; -9.2% in test [5]; 7.05% in test [6].
With `CCCCCCC[CH2][Sn]1([CH2]CCCCCCC)[O]C2C(CO)OC(n3ccc4c(N)ncnc43)C2[O]1` (stereo not given), the growth inhibition in test [1] is -0.4%; in test [2], 15.2%; in test [3], 18.1%; in test [4] it was 70.2% (active); in test [5] it was 4.45%; in test [6], -0.85%.
Take `COc1cccc(Nc2nc(NS(=O)(=O)c3cc(C)c(Cl)cc3S)n[nH]2)c1`: the growth inhibition in test [1] is -7.6%; in test [2], -2.3%; in test [3], -6.25%; in test [4] it was 7.95%; in test [5] it was 16.1%; in test [6] it was 15.8%.
With `C[N+](C)(C)CC(O)CC#N` (stereo not given), the growth inhibition in test [1] is -2.25%; in test [2] it was 1.75%; in test [3] it was -4%; in test [4], -8.35%; in test [5] it was 0.55%; in test [6], -1.8%.
In the case of `Cc1cccc2c1sc1c(C)cc(C(=O)CCC(=O)O)cc12`, the growth inhibition in test [1] was 9%; in test [2], 11.2%; in test [3] it was 5.3%; in test [4], 3.4%; in test [5], 20.4%; in test [6] it was 25.4%.
In the case of `NC(CCOCCP(=O)(O)CCC1C=CC=CC1)C(=O)O` (stereo not given), the growth inhibition in test [1] is -9.6%; in test [2], -31.7%; in test [3] it was -29.1%; in test [4], 5.6%; in test [5] it was -21.3%; in test [6] it was -19.9%.
Turning to `NNC(=S)N/N=C(\CCCC(=O)NCCc1ccccc1)CC(=O)c1ccccc1`, the growth inhibition in test [1] is -3.6%; in test [2], 12.8%; in test [3], -21.3%; in test [4] it was 18.1%; in test [5] it was 8.15%; in test [6], 8.8%.
As to `C=C(C)C#CC(O)(C(=O)OC1CCN(C)CC1)C(C)C` (stereo not given), the growth inhibition was -7.95% in test [1]; -14% in test [2]; -21.1% in test [3]; 7.2% in test [4]; 20.9% in test [5]; -22.1% in test [6].
For the compound `O=C(Cc1nc2ccc([N+](=O)[O-])cc2[nH]c1=O)C(=O)Nc1ccccc1[N+](=O)[O-]`, the growth inhibition in test [1] is 25.6%; in test [2], 8.8%; in test [3] it was 11.1%; in test [4], 12.2%; in test [5] it was 15.8%; in test [6] it was 6.05%.
